Source: PubChem (several laboratories)
697 NFkB inh – inhibitors of the PMA/ionomycin-induced NF-kB reporter in 697 B cells; 697 B-cell NF-kB luciferase reporter, 16 h; inhibition, % at 4 µM; 330,000 compounds, 0.33% hits; AID 435022; in the data active means inhibition above about 35%
Jurkat NFkB inh – lowers PMA/ionomycin-induced NF-kB signal in Jurkat cells; PMA/ionomycin-induced NF-kB luciferase reporter, luminescence; inhibition, % at 4 µM; 330,000 compounds, 0.53% hits; in the data active means inhibition above about 50%
ANO1 block – mouse TMEM16A channel inhibition, primary screen; normalized B-score (activity score, 25-100; higher = stronger inhibition) at 10 µM; 310,000 compounds, 1.2% hits; HEK293 TMEM16A/YFP iodide influx fluorescence, ionomycin; AID 588511; Q8BHY3;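 active means ratio plate-corrected score three or more library SD toward inhibition, starting fluorescence score within five deviations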;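 further: score derived from kinetic fluorescence span divided by baseline fluorescence per well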
ANO1 activ – activators or potentiators of mouse TMEM16A chloride channel; HEK293 TMEM16A/YFP-H148Q/I152L, iodide quench fluorescence; stronger effect = lower value; B-score at 10 µM; 340,000 compounds, 0.3% hits;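 active means fluorescence-ratio B-score plate-corrected deviation score at least 3 library SD below zero, with starting fluorescence score within 5 deviations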;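 further: channel opened by trigger with iodide after compound preincubation; score built on the fluorescence ratio of max minus min over baseline; more negative score means more quench and so TMEM16A activation or potentiation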
aSyn UTR inh – 5' untranslated region of α-synuclein, MLPCN primary screen. alpha-synuclein 5'UTR reporter, inhibitor activity. inhibition, % (tested at 7.5 µM). 300,000 compounds, 0.82% hits. AID 1813; in the data active means inhibition above about 60%;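 further: H4 neuroglioblastoma cells stably carrying SNCA 5'UTR luciferase fusion; 0% = DMSO wells and 100% = positive control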
KLF5 inhibitor – inhibitors of KLF5 expression. DLD-1 KLF5 promoter-luciferase reporter, luminescence. inhibition, % at 5 µM. 290,000 compounds, 0.23% hits;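 active means inhibition above a per-plate limit of that plate's mean compound inhibition plus 3 SD, cut at about 60% in these data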;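 further: 0% = DMSO wells and 100% = LY294002 at 200 µM; higher means less KLF5 promoter-driven luciferase light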
TMEM16A reconf – TMEM16A (mouse) chloride channel inhibition, re-confirmation. shares compounds with ANO1 block. HEK293 TMEM16A/YFP-H148Q, iodide quench fluorescence; ionomycin added to raise cell calcium. inhibition, % at 10 µM. 2,300 compounds, 39% hits. AID 652189;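 active means mean duplicate percent inhibition, scaled so buffer wells are 0 and the reference blocker 100, over three buffer SD above buffer mean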
HEK293 Ca mobil – calcium mobilization counter-screen hit for TMEM16A inhibitor series | TMEM16A/YFP HEK293, Fluo4 calcium mobilization | calcium response (% of ionomycin), % at 10 µM | AID 652231 | 2,300 compounds, 2% hits | shares compounds with ANO1 block;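 active means duplicate-averaged calcium signal over 20% of the ionomycin maximum, relative to buffer baseline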;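 further: each well's signal is peak minus trough fluorescence divided by its pre-addition baseline; 0% = buffer wells and 100% = ionomycin wells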
YFP-HEK293 quench – acts in parental YFP-HEK293 cells lacking TMEM16A, counter-screen; AID 652233; YFP ratio F(max-min)/F0 at 10 µM; 2,300 tested, under 10 active; iodide YFP quench, ionomycin; shares compounds with ANO1 block;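 active means yellow fluorescent protein signal ratio exceeding the buffer control mean by over 5 SD of those controls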;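 further: ratio is mean of duplicate wells from kinetic YFP trace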
ClC-1 inh – rat ClC-1 inhibition, TMEM16A specificity screen; ratio percent, % at 10 µM; 2,300 tested, under 10 active; CHO ClC-1-YFP, iodide influx fluorescence quench; iodide control reads 0, buffer control 100; shares compounds with ANO1 block;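 active means duplicate-mean ratio percent above the mean of iodide-only control wells, which defines zero, plus 5 of their SD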;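 further: higher percent means stronger block of ClC-1 iodide influx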
Target sequence (P35524 whole entry, looked up): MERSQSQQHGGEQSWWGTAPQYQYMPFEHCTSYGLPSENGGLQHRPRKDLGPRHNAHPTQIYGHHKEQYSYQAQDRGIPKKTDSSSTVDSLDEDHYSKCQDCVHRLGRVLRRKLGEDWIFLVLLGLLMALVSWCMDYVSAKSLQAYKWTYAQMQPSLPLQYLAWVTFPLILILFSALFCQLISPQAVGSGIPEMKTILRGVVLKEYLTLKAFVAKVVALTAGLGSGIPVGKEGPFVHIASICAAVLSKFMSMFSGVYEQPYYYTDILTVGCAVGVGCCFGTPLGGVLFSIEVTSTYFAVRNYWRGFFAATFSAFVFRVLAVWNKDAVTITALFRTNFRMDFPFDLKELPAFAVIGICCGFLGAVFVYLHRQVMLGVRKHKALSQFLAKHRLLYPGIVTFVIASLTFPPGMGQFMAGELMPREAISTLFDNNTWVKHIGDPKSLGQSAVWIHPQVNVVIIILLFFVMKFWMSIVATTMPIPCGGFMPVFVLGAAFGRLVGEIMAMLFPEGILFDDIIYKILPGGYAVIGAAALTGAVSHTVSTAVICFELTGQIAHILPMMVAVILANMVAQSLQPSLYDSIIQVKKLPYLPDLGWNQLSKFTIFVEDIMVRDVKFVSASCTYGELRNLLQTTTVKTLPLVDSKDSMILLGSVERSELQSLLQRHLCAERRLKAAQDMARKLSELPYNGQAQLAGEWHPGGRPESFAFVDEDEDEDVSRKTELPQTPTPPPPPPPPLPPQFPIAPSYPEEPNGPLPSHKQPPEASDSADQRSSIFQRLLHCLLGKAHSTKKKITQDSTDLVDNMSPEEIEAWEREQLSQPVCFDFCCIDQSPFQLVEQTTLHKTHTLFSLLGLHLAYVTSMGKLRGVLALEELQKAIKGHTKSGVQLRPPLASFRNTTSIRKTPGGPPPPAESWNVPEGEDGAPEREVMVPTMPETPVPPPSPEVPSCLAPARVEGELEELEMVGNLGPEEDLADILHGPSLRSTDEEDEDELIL
An asterisk follows results filed as active; i = inactive; . = no result shown. A selection: hits, their analogues and other compounds. The true share with any hit is near 2.5%.

SMILES	697 NFkB inh	Jurkat NFkB inh	ANO1 block	ANO1 activ	aSyn UTR inh	KLF5 inhibitor	TMEM16A reconf	HEK293 Ca mobil	YFP-HEK293 quench	ClC-1 inh
S=C(NCC1CCCO1)N1CCN(c2nc(-c3ccccc3)cs2)CC1 (configuration not stated)	-38.2	-1.6	25*	i	-7.1	-2.0	18.5%*	i	-1.41	-2.5
C=CCn1c(SCC(=O)Nc2ccc(O)cc2)nc2sc(CC)cc2c1=O	-6.4	7.9	i	i	14.5	-7.4	.	.	.	.
CC(C)Cc1nc(SCC(=O)N2CCCCC2)c2c(=O)n(C)c(=O)n(C)c2n1	-18.5	-1.3	i	i	10.6	-31.0	.	.	.	.
CC(=O)c1cccc(NC(=O)CCN2C(=O)C3C4CCC(C4)C3C2=O)c1 (configuration not stated)	-13.2	-10.4	i	i	-6.7	-6.5	.	.	.	.
O=[N+]([O-])c1ccc(COc2cccc(CNc3ccc(F)cc3)c2)cc1	-74.0	38.5	i	i	-7.8	-21.2	.	.	.	.
O=C(O)CC1(CC(=O)Nc2nccs2)CCCCC1	.	.	.	i	.	.	.	.	.	.
COc1cccc(NC(=O)C2CCN(Cc3cnn(-c4ccccc4)c3-n3cccc3)CC2)c1	-0.9	11.0	25*	i	0.8	-21.7	i	i	-1.38	-9.0
Cc1ccc(C23CCC(=O)N2C(C(=O)O)CS3)c(C)c1 (configuration not stated)	8.5	-19.6	i	i	6.8	-7.6	.	.	.	.
CC(C)OCCCNC(=O)c1cc(S(=O)(=O)N2CCCCC2)c[nH]1	8.1	5.8	i	i	15.6	-37.3	.	.	.	.
CCOc1ccc(NC(=O)c2nn(-c3ccc(OC)cc3OC)c(=O)c3ccccc23)cc1	-0.1	7.3	i	.	-10.8	-3.8	.	.	.	.
Clc1ccc(-n2nnnc2-c2ccccc2)cc1	5.5	-3.0	i	i	.	-3.0	.	.	.	.
CC(=O)N(Cc1ccccc1)c1ncc2c(n1)c(=O)c(C#N)c1ccccn12	2.9	-9.4	25*	i	5.7	-25.1	i	i	-0.911	-7.5
O=C(NCCc1ccc(F)cc1)C(=O)Nc1cc2c3c(c1)CC(=O)N3CCC2	12.1	17.8	i	i	23.5	.	.	.	.	.
C/C=C1\COC(C(=O)NCc2ccccc2)(C(F)(F)F)C=C1C=C(C)C (configuration not stated)	0.1	-0.2	100*	i	15.1	.	i	i	-1.26	-13.0
CC(Oc1cc2oc(=O)cc(-c3ccccc3)c2cc1Cl)C(=O)NCC1CCC(C(=O)O)CC1 (configuration not stated)	14.6	-9.8	i	i	23.5	-25.6	.	.	.	.
CN(C(=O)c1ccc(S(=O)(=O)c2cccc(Cl)c2)c([N+](=O)[O-])c1)C1CCCCC1	-24.8	12.6	25*	i	-86.4	9.8	i	i	-1.06	-9.5
NC(=O)[C@@H]1[C@@H]2C(=O)N(c3ccc(F)cc3)C(=O)[C@@H]2[C@H]2C=Cc3ccccc3N21	-16.9	2.5	i	i	19.5	-23.5	20.0%*	i	-1.05	-5.0
O=C(Nc1nc(-c2ccc(S(=O)(=O)N3CCCC3)cc2)cs1)c1cccs1	-11.2	7.5	25*	i	.	-31.8	25.5%*	i	-0.753	-6.5
O=C(O)c1c(NC(=O)c2cccc3ccccc23)sc2c1CCC2	4.5	1.9	100*	i	-10.3	-30.2	24.0%*	i	-0.996	-14.0
CCc1ccc(C(C)NC(=O)Cn2cnc3c(=O)n(C)c(=O)n(C)c32)cc1 (configuration not stated)	14.3	1.1	25*	i	9.1	7.9	i	i	-0.879	-2.5
C=CCOC(=O)C1=C(C)NC(C)=C(C(=O)OCC=C)C1c1ccco1	-6.5	-1.5	i	i	2.3	-25.9	i	i	-0.959	-4.5
C=CCn1c(SC(C)C(=O)NCc2ccc3c(c2)OCO3)nc2scc(-c3ccccc3)c2c1=O (configuration not stated)	5.2	-10.4	100*	i	-3.9	-16.9	i	i	-1.16	-7.0
Cc1nnc2c3ccccc3c(-c3cccs3)nn12	27.0	-6.3	i	i	22.4	-0.2	.	.	.	.
N#Cc1ccc(C(=O)NCCCSc2ccccc2)cc1	17.3	13.3	i	i	8.5	-21.0	.	.	.	.
NC(=O)Nc1ccc2c(c1)OCCO2	8.2	-13.3	i	i	-112.9	-29.9	.	.	.	.
SMILES	697 NFkB inh	Jurkat NFkB inh	ANO1 block	ANO1 activ	aSyn UTR inh	KLF5 inhibitor	TMEM16A reconf	HEK293 Ca mobil	YFP-HEK293 quench	ClC-1 inh
Cc1cc(C)nc(/N=C(\N)Nc2ccc(CC(=O)OC(C)C)cc2)n1	-72.4	42.0	i	i	-22.1	5.7	.	.	.	.
O=C(CN1C(=O)c2ccccc2S1(=O)=O)c1ccccc1	15.1	-2.4	i	i	.	13.8	.	.	.	.
Cc1cc2c(SCC(=O)Nc3cccc(O)c3)ncnc2s1	.	.	.	i	.	.	.	.	.	.
COc1ccc(NC(=O)c2ccc3nccnc3c2)cc1	-52.3	-77.0	100*	i	-102.2	-106.0	i	i	-1.09	-5.0
CN(Cc1ccc(F)cc1)C(=O)c1cccc(S(=O)(=O)N2CCN(c3ccc(F)cc3)CC2)c1	-16.8	20.4	25*	i	13.1	.	i	i	-1.4	-9.0
COc1ccc(-n2c(-c3ccccc3)nnc2-c2ccc(Cl)cc2)cc1	19.4	-3.2	i	i	0.7	6.2	.	.	.	.
CCn1c(/C=C\c2ccccc2C)nc2ccccc2c1=O	-34.1	1.4	i	i	-62.6	-3.1	.	.	.	.
CCc1ccccc1NC(=O)CN(C)C(=O)c1cccc(S(=O)(=O)N2CCCCCC2)c1	16.3	-1.2	.	i	.	.	.	.	.	.
Cc1ccn2c(=O)nc(SCC(=O)c3ccccc3)nc2c1	-27.8	-81.5	i	i	-76.0	.	.	.	.	.
Cc1ccc(Cn2ncc3c(N4CCN(Cc5ccc(Cl)cc5)CC4)ncnc32)cc1	-9.7	48.2	25*	i	22.0	-13.6	17.5%*	i	-1.11	-7.5
CCC(=O)c1ccc(OCC(O)Cn2c(C)nc3ccccc32)cc1 (configuration not stated)	-35.4	29.1	i	i	.	-34.1	.	.	.	.
S=C(NCCCc1ccccc1)Nc1ccccc1	8.7	12.4	i	i	.	-62.9	.	.	.	.
C=CCNc1nc(-c2c(C)nc3sccn23)cs1	-43.9	-26.0	i	i	-11.6	-19.1	.	.	.	.
